Consider 40 compounds from PubChem BioAssay (Tox21).

Records with an inconclusive call do not appear. A call without a number means that no potency is given here. Active and inactive are the calls of the source. Calls come from the whole dose curve.
Potency is the fitted concentration of half-maximal effect.

The target in this assay is D(2) dopamine receptor (Homo sapiens) (UniProt P14416). In words: Dopamine D2 receptor (DRD2) small molecule agonists, cell-based qHTS assay (AID 1963594). Note: nearly all actives have a fitted effect of over 35% in size. Conditions: HEK293-DRD2 cAMP HTRF, agonist mode, 30 min; series mostly up to 92.4 µM. The text has this: National Center for Advancing Translational Sciences [NCATS]
D(2) dopamine receptor (Homo sapiens), sequence (P14416 whole entry, looked up): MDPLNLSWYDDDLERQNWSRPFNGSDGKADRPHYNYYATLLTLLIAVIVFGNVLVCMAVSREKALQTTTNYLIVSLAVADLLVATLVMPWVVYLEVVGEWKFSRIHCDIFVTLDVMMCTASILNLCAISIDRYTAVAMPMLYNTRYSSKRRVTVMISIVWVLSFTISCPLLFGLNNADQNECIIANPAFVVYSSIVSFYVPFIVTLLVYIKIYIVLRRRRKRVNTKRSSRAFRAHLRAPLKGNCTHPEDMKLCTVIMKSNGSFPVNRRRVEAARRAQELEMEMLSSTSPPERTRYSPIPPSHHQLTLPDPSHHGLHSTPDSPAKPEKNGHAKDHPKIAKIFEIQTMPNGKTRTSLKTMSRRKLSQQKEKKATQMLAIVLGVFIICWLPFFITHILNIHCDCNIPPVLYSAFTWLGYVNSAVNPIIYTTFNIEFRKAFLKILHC
Division of Preclinical Innovation [DPI]
U.S. Environmental Protection Agency [EPA]
National Institutes of Environmental Health Sciences [NIEHS]
National Toxicology Program [NTP]
U.S. Food and Drug Administration [FDA]
DRD2 is the D2 subtype of the dopamine receptor, which is coupled to Gi subtype of G protein-coupled receptor. This G protein-coupled receptor inhibits adenylyl cyclase activity. The DRD2-HEK293 cell line stably expressing D2 dopamine receptor can be used for screening agonists and antagonists of interactions between D2 and its ligands. The Hek293-DRD2 cAMP assay is based on HTRF technology. It measures changes of cAMP accumulation in response to Gi coupled GPCR activation or inhibition.
Tox21 Assay Protocol Summary:
DRD2-Hek293 cells were dispensed at 600 cells/3uL/well in 1536-well white plates using a Multidrop Dispenser. After the assay plates were incubated at a 37 C/5% CO2 incubator for 24 h, 1 uL of Ro20-1724 at final concentration of 0.1 mM was transferred to the assay plate by a Flying Reagent Dispenser. Following Ro20-1724 addition, 23 nL of compound dissolved in DMSO, positive controls or DMSO only was added to the assay plates via Wako pintool station. The assay plates were incubated at room temperature for 10 min. Next, 1 uL of NKH477 at 200nM was added into the plates. After the assay plates were incubated at room temperature for an additional 30 min, 2.5 ul/well of cAMP-d2 and 2.5 ul/well of anti-cAMP-cryptate were added respectively into the assay plates using a Flying Reagent Dispenser. The plates were incubated at room temperature for 1 h. The fluorescence intensity in the plates was measured at 340 nm excitation and 665 & 620 nm emission by an Envision plate reader.
(In general: Quantitative high-throughput screening tests each substance at several concentrations.)
For the compound `O=[N+]([O-])c1cc(Cl)c(Cl)c(Cl)c1Cl`, the Potency entry is “inactive”. Next, `Cc1cc(C(C)(C)C)c(O)c(C)c1CC1=NCCN1`: “inactive”. Next, `CCn1cc(C(=O)O)c(=O)c2cc(F)c(N3CCNC(C)C3)c(F)c21` (stereo not given): “inactive”; `CCCCCCCCCCCC`: “inactive”; `CCCCCCCCCC=O`: “inactive”.

As to `CC(N)CCCC(C)(C)O` (stereo not given), the Potency result is “inactive”. Next, `CCCCOC(=O)C(C)CC` (stereo not given): “inactive”; `CC[N+](CC)(CC)CCOc1cccc(OCC[N+](CC)(CC)CC)c1OCC[N+](CC)(CC)CC`: “inactive”; `CN(C)CCN1CCN(c2cccc(Cl)c2)C1=O`: 13.3 µM (active). In the case of `CCCC(=O)OCCC(C)C`, the Potency entry was “inactive”. Next, `CCOC(=O)CC(=O)c1cc(F)c(Cl)nc1Cl`: “inactive”; `C/C=C\C/C=C/CCCCCCCCOC(C)=O`: “inactive”. For the compound `Nc1cccc(S(=O)(=O)c2cccc(N)c2)c1`, the Potency result is “inactive”. Under `CNCCc1ccccn1` stands “inactive”; under `Nc1ccc(S(=O)(=O)Nc2ccccn2)cc1`, “inactive”; under `NS(=O)(=O)c1ccc(Cl)c(S(N)(=O)=O)c1`, “inactive”. Under `CC(=O)c1c(C)cc(C(C)(C)C)cc1C` stands “inactive”; under `COc1ccc(CN2CCN(C(c3ccc(F)cc3)c3ccc(F)cc3)CC2)c(OC)c1OC`, “inactive”.

On to `CC(C)(C)c1n[nH]c(=S)n(N)c1=O`, for which the Potency result is “inactive”.

Take `COc1cc2c(N3CCN(C(=O)Nc4ccc(OC(C)C)cc4)CC3)ncnc2cc1OCCCN1CCCCC1`: the Potency result is “inactive”.

Turning to `N[C@H]1CN(c2c(F)cc3c(=O)c(C(=O)O)cn(C4C[C@H]4F)c3c2Cl)CC12CC2` (stereo not given in full), the Potency result is “inactive”.

As to `C(=C/c1ccccc1)/c1ccccc1`, the Potency entry is “inactive”.

As to `CC(C)C(=O)Nc1cccc(C(F)(F)F)c1`, the Potency entry is “inactive”. On to `CCCCCCCCCCCCCCCCC(=O)O`, for which the Potency result is “inactive”. Under `CC(C)=CCC/C(C)=C/COC=O` stands “inactive”; under `CCCCC(CC)CN` (stereo not given), “inactive”. Under `CC(O)c1ccccc1` (stereo not given) stands “inactive”. Under `CC[C@@H](N)CO` stands “inactive”; under `CC/C=C\CCOC(=O)c1ccccc1`, “inactive”. In the case of `O=C1CCCCO1`, the Potency result was “inactive”. `CCS(=O)(=O)CCn1c([N+](=O)[O-])cnc1C`: the Potency result is “inactive”. Under `COC(=O)NN` stands “inactive”; under `S=c1[nH][nH]c(=S)s1`, “inactive”.

For `CCC(C)C(=O)OC` (stereo not given), the Potency entry was “inactive”. Next, `CCOC(=O)C1=C(C)NC(C)=C(C(=O)OC)C1c1cccc([N+](=O)[O-])c1` (stereo not given): “inactive”; `C=CCCCCCCCCC(=O)OCC`: “inactive”.

For the compound `C[C@H](CN1CCCC1)C(=O)c1ccc(C(F)(F)F)cc1`, the Potency result was “inactive”.

With `CCN(CC)CCNC(=O)COc1ccc(Cl)cc1`, the Potency result is “inactive”.

For `CCCCOc1cc(C(=O)NCCN(CC)CC)c2ccccc2n1`, the Potency entry is “inactive”. Consider `CCCCS`, for which the Potency entry is “inactive”.
